Data reported in PubChem BioAssay (Tox21).
Unmarked numbers belong to inactive results. Results filed as inconclusive are left out. Entries that show only a call come without a potency. Activity calls are given as the source filed them. Unless noted, the call rests on the fitted dose curve.

Tests used:
[1] = Nuclear factor erythroid 2-related factor 2/antioxidant responsive element (Nrf2/ARE) small molecule agonists: qHTS cell viability counter screen in human keratinocytes (AID 1919968; active means well fitted curve in the direction sought with a large enough effect in the repeat runs; an effect the other way counts as inactive or inconclusive; further: nearly all actives have a fitted effect of over 55% in size)
How it was run: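 KeratinoSens cells (HaCaT keratinocytes stably carrying an ARE-luciferase reporter) were seeded at 1,500 cells/well and rested 5 h at 37 C/5% CO2. They were then exposed to compounds in DMSO for 23 h. Viability was read by CellTiter-Fluor fluorescence after 1 h.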

[2] = Nuclear factor erythroid 2-related factor 2/antioxidant responsive element (Nrf2/ARE) small molecule agonists: luciferase reporter gene qHTS assay in human keratinocytes (AID 1919969); further: nearly all actives have a fitted effect of over 35% in size; further: potency means the concentration at half of the fitted maximal effect
[3] = biological target: Gonadotropin-releasing hormone receptor (Homo sapiens) (UniProt P30968); assay: Human gonadotropin-releasing hormone receptor (GnRHR) small molecule agonists, calcium flux assay in GnRHR-HEK293 cells (AID 1920063); further: nearly all actives have a fitted effect of over 35% in size
Chain of Gonadotropin-releasing hormone receptor (Homo sapiens) (P30968 whole entry, looked up): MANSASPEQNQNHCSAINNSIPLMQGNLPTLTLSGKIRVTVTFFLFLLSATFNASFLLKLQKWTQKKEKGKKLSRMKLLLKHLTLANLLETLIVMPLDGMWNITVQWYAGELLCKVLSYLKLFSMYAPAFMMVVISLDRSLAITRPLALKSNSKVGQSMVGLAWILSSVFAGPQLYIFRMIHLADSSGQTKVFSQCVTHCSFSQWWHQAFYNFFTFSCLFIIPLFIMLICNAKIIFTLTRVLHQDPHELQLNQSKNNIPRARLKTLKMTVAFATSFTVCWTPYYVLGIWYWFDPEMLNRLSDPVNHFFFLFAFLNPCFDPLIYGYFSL
How it was run: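 HEK293 cells stably expressing human GnRHR were plated 18 h at 37 °C, loaded with calcium dye 1 h at 37 °C, then given compound in agonist mode; fluorescence (Ex/Em 480/540) read kinetically for 3 min at 1 s intervals.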

[4] = biological target: KiSS-1 receptor (Homo sapiens) (UniProt Q969F8); assay: Human kisspeptin (KISS1R) small molecule agonists, calcium flux assay in KISS1R-HEK293 cells (AID 1920064; active means well fitted curve in the direction sought with a large enough effect in the repeat runs; an effect the other way counts as inactive or inconclusive)
Chain of KiSS-1 receptor (Homo sapiens) (Q969F8 whole entry, looked up): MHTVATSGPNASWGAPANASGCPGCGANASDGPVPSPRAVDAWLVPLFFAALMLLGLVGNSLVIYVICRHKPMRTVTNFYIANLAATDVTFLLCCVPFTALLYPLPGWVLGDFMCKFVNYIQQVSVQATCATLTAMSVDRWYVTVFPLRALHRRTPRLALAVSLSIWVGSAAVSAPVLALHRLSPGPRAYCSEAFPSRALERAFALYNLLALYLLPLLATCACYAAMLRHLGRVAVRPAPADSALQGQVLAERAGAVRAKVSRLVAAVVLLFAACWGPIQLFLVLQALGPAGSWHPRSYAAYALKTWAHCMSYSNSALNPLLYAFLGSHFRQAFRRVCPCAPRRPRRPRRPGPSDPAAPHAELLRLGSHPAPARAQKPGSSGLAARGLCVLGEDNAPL
How it was run: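 HEK293 cells stably expressing human KISS1R were plated 18 h at 37 °C, loaded with calcium dye for 1 h at 37 °C, then given compound by pin tool. Fluorescence (Ex/Em 480/540) was read kinetically for 3 min.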

[5] = G protein-coupled receptor (GPCR) small molecule agonists, calcium flux assay: HEK293 wild type cell line counter screen (AID 1920065)
How it was run: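 Cells were plated and cultured 18 h at 37 C/5% CO2, then loaded with calcium dye for 1 h at 37 C. Compounds in DMSO were pin-transferred in agonist mode, and fluorescence (Ex/Em 480/540) was read kinetically for 3 min at 1 s intervals.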

[6] = p53 small molecule agonists, cell-based qHTS assay with human liver microsomes (AID 1963577);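 further: p53 response element beta-lactamase reporter cells with liver microsomes plus NADPH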
How it was run: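 HLM-supplemented p53RE-bla reporter assay: 16 h compound exposure at 37 C, microsomes and NADPH each 0.5 mg/mL final, read by fluorescence intensity.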

[7] = p53 small molecule agonists, cell-based qHTS assay with rat liver microsomes (AID 1963578)
How it was run: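 Quantitative HTS of the Tox21 10K library: p53RE-bla cells, rat liver microsomes plus NADPH at 0.5 mg/mL final each, 16 h at 37 C, beta-lactamase fluorescence detection.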

[8] = p53 small molecule agonists, cell-based qHTS assay with human liver microsomes: qHTS cell viability counter screen (AID 1963579); further: nearly all actives have a fitted effect of over 45% in size
How it was run: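 Viability of p53RE-bla cells is measured as CellTiter-Glo luminescence following a 16 h, 37 C incubation with compound, liver microsomes from human donors and NADPH.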

[9] = p53 small molecule agonists, cell-based qHTS assay with rat liver microsomes: qHTS cell viability counter screen (AID 1963580); further: nearly all actives have a fitted effect of over 45% in size
How it was run: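 In HCT-116 cells carrying a p53 response element-bla reporter, compounds were metabolically activated in situ by rat liver microsomes with NADPH over 16 h. Cell ATP content then served as the cytotoxicity measure.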

[10] = p53 small molecule agonists, cell-based qHTS assay: qHTS cell viability counter screen (AID 1963581); further: nearly all actives have a fitted effect of over 45% in size
How it was run: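 p53RE-bla HCT-116 cells were exposed to compounds for 16 h at 37 C; after the beta-lactamase FRET read in the same wells, CellTiter-Glo was added and luminescence (intracellular ATP) read after 30 min at room temperature.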

[11] = p53 small molecule agonists, cell-based qHTS assay (AID 1963582; active means well fitted activation curve with a large enough effect in the signal ratio in the repeat runs, not every such curve was filed as active; the % refers to the signal ratio)
How it was run: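 p53RE-bla beta-lactamase reporter cells rested 5 h at 37 C/5% CO2, then received compounds in DMSO by pin transfer and were incubated 16 h at 37 C. LiveBLAzer B/G FRET substrate was loaded for 2 h at room temperature before fluorescence reading.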

[12] = biological target: 5-hydroxytryptamine receptor 2A (Homo sapiens) (UniProt P28223); assay: 5-hydroxytryptamine receptor 2A (HTR2A) small molecule antagonists, cell-based qHTS assay (AID 1963586); further: nearly all actives have a fitted effect of over 45% in size
Chain of 5-hydroxytryptamine receptor 2A (Homo sapiens) (P28223 whole entry, looked up): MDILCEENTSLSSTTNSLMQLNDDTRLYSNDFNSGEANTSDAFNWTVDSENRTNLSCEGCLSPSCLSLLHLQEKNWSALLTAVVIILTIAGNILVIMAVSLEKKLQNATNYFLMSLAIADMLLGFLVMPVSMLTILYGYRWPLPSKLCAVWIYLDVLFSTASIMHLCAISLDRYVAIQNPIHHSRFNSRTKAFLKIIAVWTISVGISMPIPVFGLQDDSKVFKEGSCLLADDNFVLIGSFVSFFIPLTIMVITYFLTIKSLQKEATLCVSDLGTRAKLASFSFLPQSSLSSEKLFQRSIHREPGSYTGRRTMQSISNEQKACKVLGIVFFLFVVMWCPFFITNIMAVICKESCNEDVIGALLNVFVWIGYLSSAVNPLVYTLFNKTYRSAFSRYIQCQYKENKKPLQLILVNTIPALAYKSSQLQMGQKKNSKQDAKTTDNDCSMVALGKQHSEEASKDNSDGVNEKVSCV
How it was run: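 Antagonist-mode intracellular calcium assay: DOI (4 nM) added after 5 min compound pre-incubation at room temperature to dye-loaded HTR2A-CHO cells. Fluorescence followed for 3 min, sampled every second.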

[13] = biological target: 5-hydroxytryptamine receptor 2A (Homo sapiens) (UniProt P28223); assay: 5-hydroxytryptamine receptor 2A (HTR2A) small molecule agonists, cell-based qHTS assay (AID 1963587); further: nearly all actives have a fitted effect of over 30% in size
How it was run: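 HTR2A-CHO cells, plated 18 h at 37 C/5% CO2, dye-loaded 1 h at 37 C; compounds in DMSO added by pin tool (agonist mode). Intracellular calcium flux read as kinetic fluorescence on FDSS over 2 min at 1 s intervals.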

[14] = biological target: Muscarinic acetylcholine receptor M1 (Homo sapiens) (UniProt P11229); assay: Cholinergic receptor muscarinic 1 (CHRM1) small molecule antagonists, cell-based qHTS assay (AID 1963588); further: nearly all actives have a fitted effect of over 40% in size; further: potency means the concentration at half of the fitted maximal effect
Chain of Muscarinic acetylcholine receptor M1 (Homo sapiens) (P11229 whole entry, looked up): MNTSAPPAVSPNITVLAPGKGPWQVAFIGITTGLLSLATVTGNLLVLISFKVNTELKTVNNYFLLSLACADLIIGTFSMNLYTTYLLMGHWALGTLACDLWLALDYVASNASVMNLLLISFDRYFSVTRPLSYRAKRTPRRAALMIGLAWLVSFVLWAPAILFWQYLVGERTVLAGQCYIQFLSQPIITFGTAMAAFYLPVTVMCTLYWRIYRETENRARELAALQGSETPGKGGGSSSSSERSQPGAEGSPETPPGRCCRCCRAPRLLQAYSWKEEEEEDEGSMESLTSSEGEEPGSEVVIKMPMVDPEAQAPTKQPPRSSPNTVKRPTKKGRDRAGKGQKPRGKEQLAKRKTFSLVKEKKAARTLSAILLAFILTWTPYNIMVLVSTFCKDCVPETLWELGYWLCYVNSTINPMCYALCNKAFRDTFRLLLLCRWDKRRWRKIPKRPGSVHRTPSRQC
How it was run: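 CHRM1-CHO calcium-flux assay, antagonist mode. Cells were seeded 18 h, dye-loaded 1 h at 37 C and given compound for 5 min at RT, then acetylcholine was added at 50nM. FDSS fluorescence was read 3 min; 15 concentrations, three runs.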

[15] = biological target: Muscarinic acetylcholine receptor M1 (Homo sapiens) (UniProt P11229); assay: Cholinergic receptor muscarinic 1 (CHRM1) small molecule agonists, cell-based qHTS assay (AID 1963589); further: nearly all actives have a fitted effect of over 35% in size
How it was run: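 CHO cells stably expressing human CHRM1, seeded 18 h at 37 C/5% CO2, dye-loaded 1 h at 37 C, then given compound in agonist mode; intracellular calcium fluorescence read kinetically at 1 s intervals. Fifteen concentrations, three independent runs.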

[16] = cAMP Responsive Elements (CRE) small molecule agonists, cell-based qHTS assay (AID 1963590)
How it was run: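 CRE-bla HEK 293T cells in DMEM with 10% dialyzed FBS, NEAA, pyruvate and 25 mM HEPES were plated 18 h at 37 C/5% CO2, then exposed to compounds in DMSO for 3 h before LiveBLAzer B/G FRET substrate addition.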

[17] = biological target: Beta-2 adrenergic receptor (Homo sapiens) (UniProt P07550); assay: Adrenergic beta2 receptor (ADRB2) small molecule antagonists, cell-based qHTS assay (AID 1963592); further: series mostly up to about 92 µM; nearly all actives have a fitted effect of over 50% in size
Chain of Beta-2 adrenergic receptor (Homo sapiens) (P07550 whole entry, looked up): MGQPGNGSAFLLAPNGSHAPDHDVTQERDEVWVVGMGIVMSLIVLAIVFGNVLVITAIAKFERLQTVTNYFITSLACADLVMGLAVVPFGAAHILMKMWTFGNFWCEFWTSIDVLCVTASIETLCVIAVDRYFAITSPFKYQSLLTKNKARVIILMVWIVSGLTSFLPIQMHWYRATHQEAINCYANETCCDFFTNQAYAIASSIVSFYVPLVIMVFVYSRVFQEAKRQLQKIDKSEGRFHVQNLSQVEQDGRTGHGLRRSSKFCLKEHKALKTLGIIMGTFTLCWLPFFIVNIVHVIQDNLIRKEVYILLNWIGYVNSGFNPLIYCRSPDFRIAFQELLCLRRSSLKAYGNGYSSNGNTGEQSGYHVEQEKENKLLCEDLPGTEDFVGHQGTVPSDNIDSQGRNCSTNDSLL
How it was run: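 Cells (CHO, stable ADRB2 overexpression) incubated 18-20hr at 37C; compounds added from DMSO; agonist mix (1nM isoproterenol, 100uM IBMX, 25uM Ro-20-1724) added; 0.5hr RT; d2-cAMP and anti-cAMP-cryptate added; 1hr RT; 665/615 nm read.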

[18] = biological target: D(2) dopamine receptor (Homo sapiens) (UniProt P14416); assay: Dopamine D2 receptor (DRD2) small molecule agonists, cell-based qHTS assay (AID 1963594); further: nearly all actives have a fitted effect of over 35% in size
Chain of D(2) dopamine receptor (Homo sapiens) (P14416 whole entry, looked up): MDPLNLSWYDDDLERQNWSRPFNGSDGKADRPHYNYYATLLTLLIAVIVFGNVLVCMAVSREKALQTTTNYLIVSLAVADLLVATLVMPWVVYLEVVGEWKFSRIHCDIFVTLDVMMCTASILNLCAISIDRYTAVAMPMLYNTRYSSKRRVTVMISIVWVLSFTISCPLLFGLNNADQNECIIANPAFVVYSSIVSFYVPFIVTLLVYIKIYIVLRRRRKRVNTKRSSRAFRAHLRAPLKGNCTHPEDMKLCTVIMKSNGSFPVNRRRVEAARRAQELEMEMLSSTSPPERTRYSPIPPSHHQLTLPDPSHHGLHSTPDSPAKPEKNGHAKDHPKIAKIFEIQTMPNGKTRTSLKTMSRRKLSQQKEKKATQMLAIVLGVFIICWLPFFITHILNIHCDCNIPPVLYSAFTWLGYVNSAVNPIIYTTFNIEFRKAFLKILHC
How it was run: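 HEK293 cells stably expressing DRD2 were cultured 24 h at 37 C, then given Ro20-1724 (0.1 mM final) and compounds for 10 min at room temperature. NKH477 (200nM) was then added for 30 min. cAMP was read by HTRF.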

[19] = biological target: D(2) dopamine receptor (Homo sapiens) (UniProt P14416); assay: Dopamine D2 receptor (DRD2) small molecule antagonists, cell-based qHTS assay (AID 1963595; active means well fitted inhibition curve with a large enough effect in the signal ratio in the repeat runs, with a control signal flat; the % refers to the signal ratio)
How it was run: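 HEK293 cells stably expressing DRD2, preincubated with 0.1 mM Ro20-1724 and compounds 10 min, were stimulated with 200 nM NKH477 plus 12 nM quinpirole for 30 min at room temperature; cAMP measured by HTRF (665/620 nm).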

[20] = cAMP Responsive Elements (CRE) small molecule antagonists, cell-based qHTS assay (AID 1963591; active means well fitted inhibition curve with a large enough effect in the signal ratio in the repeat runs, not every such curve was filed as active; the % refers to the signal ratio)
How it was run: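 CRE-bla HEK293T cells were plated 18 h at 37 °C/5% CO2, pinned with compound in DMSO, then stimulated with NKH477 at 0.25 uM final for 3 h. LiveBLAzer B/G FRET substrate was added and plates incubated 2 h at room temperature.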

SMILES | Potency [1] | Potency [2] | Potency [3] | outcome [4] | outcome [5] | Potency [6] | Potency [7] | Potency [8] | Potency [9] | Potency [10] | Potency [11] | Potency [12] | Potency [13] | Potency [14] | Potency [15] | Potency [16] | Potency [17] | Potency [18] | Potency [19] | Potency [20]
COc1ccc(/C(C)=C/C(=O)O)c(OC)c1 | inactive | inactive | inactive | inactive | inactive | inactive | inactive | inactive | inactive | inactive | inactive | inactive | inactive | inactive | inactive | inactive | inactive | inactive | inactive | 
CCCCC1CCCCC(=O)O1 (stereo not drawn) | inactive | inactive | inactive | inactive | inactive | inactive | inactive | inactive | inactive | inactive | inactive | inactive | inactive | inactive | inactive |  | inactive |  | inactive | inactive
COc1ccc2nc(SCc3ncc(C)c(OC)c3C)[nH]c2c1 | inactive | inactive | inactive | inactive | inactive | inactive | inactive | inactive | inactive | inactive | inactive | inactive | inactive | inactive | inactive | inactive |  | inactive | inactive | 
CC(C)CCCC(C)NCCC(C)C (stereo not drawn) | inactive | inactive | inactive | inactive | inactive | inactive | inactive | inactive | inactive | inactive | inactive | inactive | inactive | inactive | inactive | inactive | inactive | inactive | inactive | 
c1ccc(SSc2ccccc2)cc1 | inactive | 27.5 µM (active) | inactive | inactive | inactive | inactive | inactive | inactive | inactive | inactive | inactive | inactive | inactive | inactive | inactive |  | inactive | inactive | inactive | inactive
COc1ccccc1N1CCN(CC(O)COc2cc(OC)c(OC)c(OC)c2)CC1 (stereo not drawn) | inactive | inactive | inactive | inactive | inactive | inactive | inactive | inactive | inactive | inactive | inactive | inactive | inactive | inactive | inactive |  | inactive |  | inactive | inactive
COC(=O)c1ccc(OC)cc1 | inactive | inactive | inactive | inactive | inactive | inactive | inactive | inactive | inactive | inactive | inactive | inactive | inactive | inactive | inactive | inactive | inactive | inactive | inactive | 
CC(=O)N/N=C/c1ccc([N+](=O)[O-])o1 | inactive | 33.5 µM (active) | inactive | inactive | inactive | inactive | inactive | inactive | inactive | inactive | inactive | inactive | inactive | 0.0326 µM (active) | inactive | inactive |  | inactive | inactive | 
